AI-2 QS mod: Vibrio harveyi AI-2 quorum sensing modulators, primary screen, JMH597 strain, luminescence/OD600 ratio. AID 2094, 2009. actives 0.4% (n = 300,000). Vibrio harveyi JMH597 AI-2 luminescence/OD600 ratio, 9 h; active compounds read low; strain lacks LuxN and CqsS sensors; 0 = neutral-control median. activity change, % at 7.5 µM; in the data active = activity change below about -75%, passing the limit was not always enough;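 note: luminescence divided by OD600 gain over 9 h not by final OD600 alone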
GRIN3A LBD mod: binders of NR3A ligand-binding domain, primary screen, biophysical, differential scanning fluorimetry, uHTS; NR3A LBD differential scanning fluorimetry, Tm shift; 0% = protein alone, 100% = glycine-bound protein; Tm shift relative to glycine control, % at 25 µM; actives 2.5% (n = 340,000); AID 1259313, 2017;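 active = melting temperature shift of at least 10% of the positive control shift, at one fixed dose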
SUMO Mot1 rescue: yeast Mot1-301 growth rescue at high temperature, primary screen, SUMOylation pathway inhibitor project, S. cerevisiae, ATP luminescence, 38.5C. S. cerevisiae Mot1-301 growth rescue; percent above DMSO median, 100 means doubled. growth rescue, % at 18.8 µM. actives 1% (n = 320,000). AID 2716, 2010;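 active = every valid replicate shows activation above 250% relative to neutral control wells; inactive = the rest, any valid replicate at or below 250%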;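 note: OY570 slx delta 5 strain wells were the positive control but not used for scaling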
NTR1 ag: agonists of human NTR1, primary screen, imaging, U2OS cells, beta-arrestin-GFP, high content; Neurotensin receptor type 1 (Homo sapiens), P30989; NTR1-U2OS beta-arrestin-GFP spot imaging, agonist mode; activation, % at 20 µM; actives 0.17% (n = 330,000); AID 493036, 2011;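 active = activation at or above 40% of the spot to cytoplasm intensity ratio, with at least 20 cells analyzed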;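 note: 0% = DMSO without peptide and 100% = 100 nM NTR1 peptide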
Target sequence (P30989 whole entry, looked up): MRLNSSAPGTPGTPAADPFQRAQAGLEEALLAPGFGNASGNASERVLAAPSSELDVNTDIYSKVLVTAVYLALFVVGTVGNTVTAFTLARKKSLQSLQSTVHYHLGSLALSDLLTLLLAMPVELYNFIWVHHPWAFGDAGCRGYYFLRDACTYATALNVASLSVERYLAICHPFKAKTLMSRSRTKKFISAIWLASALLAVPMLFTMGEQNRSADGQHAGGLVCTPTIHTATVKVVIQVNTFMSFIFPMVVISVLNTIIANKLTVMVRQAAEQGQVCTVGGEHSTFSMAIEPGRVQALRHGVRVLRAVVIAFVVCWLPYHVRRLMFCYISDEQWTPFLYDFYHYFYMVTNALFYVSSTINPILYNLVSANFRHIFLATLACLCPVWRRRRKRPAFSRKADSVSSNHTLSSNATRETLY
H9c2 protect: cardioprotection against H2O2-induced cell death, primary screen, uHTS, H9c2 cells, ATPLite luminescence; H9c2 cardiomyocytes, H2O2 injury protection, 2 h; protection from H2O2 cell death, % at 20 µM; actives 0.63% (n = 360,000); AID 588492, 2011;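 active = compounds giving at least 50% protection of heart cells from peroxide-induced death in the single-dose screen, raw or plate-pattern-corrected value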;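 note: 0% = DMSO wells with peroxide and 100% = DMSO wells without peroxide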
AHR act: AHR activators, primary screen, cell-based, luminescence, luciferase reporter, human; AHR-responsive luciferase reporter cells; activation, % at 5 µM; actives 2.5% (n = 320,000); in the data active = activation above about 47%;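 note: 0% = vehicle wells and 100% = reference agonist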
Active calls of the source: *; x = no result given. In the library only some 6.2% were active in any assay of this set; here they are far more common.

SMILES	AI-2 QS mod	GRIN3A LBD mod	SUMO Mot1 rescue	NTR1 ag	H9c2 protect	AHR act
Cc1ccc(Cn2c(C(C)Nc3nc(-c4ccc(F)cc4)cs3)nc3cc(C(=O)NCCCO)ccc32)cc1 (stereo unspecified)	19	-9	1	-4	40	8
O=C(CNC(=O)c1ccc(N2CCCC2=O)cc1)Nc1ccc(F)c(F)c1F	x	-1	5	0	0	-2
Nc1nc(-c2cc(O)ccc2[N+](=O)[O-])cc(-c2ccccc2)c1[N+](=O)[O-]	3	11*	-9	9	44	x
NS(=O)(=O)c1ccc(CCNC(=O)c2cc(-c3ccc(Br)cc3)nc3ccccc23)cc1	26	4	-26	5	36	15
COc1ccc(C2CC(c3ccccc3)n3nnnc3N2)cc1 (stereo unspecified)	6	411*	-31	-1	-6	1
O=c1[nH]c(CSc2ncccn2)nc2c1cnn2-c1ccccc1	17	-1	268	-2	4	119*
COc1cc(/C=C2/NC(=O)NC2=O)cc(Br)c1OCc1cccc(C(=O)O)c1	6	0	12	0	-2	2
O=C(Nc1ccccc1)Nc1cc(OCC(F)(F)F)cc(OCC(F)(F)F)c1	34	41*	x	x	-11	x
Cc1nn(CC(=O)NCCc2cccs2)c(=O)c2cc3ccccc3n12	18	1	12	-1	-1	2
COc1cc2c(cc1NC(=S)Nc1ccccc1C)oc1ccccc12	16	0	-4	2	-3	19
c1ccc(-c2ccc3ccccc3n2)cc1	-1	32*	-6	-2	-5	12
COc1ccc(CN(C(=S)Nc2ccccc2)C2CC(=O)N(c3ccc(Cl)cc3)C2=O)cc1 (stereo unspecified)	20	24*	5	15	-12	0
CN1CCCCCC1C(=O)N1CCC(N2CCC(C(=O)N3CCOCC3)CC2)CC1 (stereo unspecified)	4	1	270*	0	-1	5
COCCNC(=O)C1CCCN(C(=O)c2csc3ccccc23)CC1 (stereo unspecified)	x	x	x	x	1	x
COc1ccc2[nH]c(=O)c(CN(Cc3nnnn3Cc3ccc(F)cc3)CC3CCCO3)cc2c1 (stereo unspecified)	31	0	-7	1	32	3
Cn1c(C(=O)O)cc2cc(F)ccc21	34	5	-8	-1	4	54*
Cn1nc(C(=O)NNC(=O)Cc2ccc(S(=O)(=O)N3CCOCC3)s2)c2ccccc2c1=O	x	1	x	x	-1	x
CCc1nc2ccccc2c(C(=O)OCC(=O)Nc2ccc(S(=O)(=O)N3CCOCC3)cc2)c1C	9	3	9	11	-3	3
Cc1ccccc1OCCC(=O)NNC(=O)COc1cccc(F)c1	x	-1	-9	2	5	-1
CN(/N=C/c1ccc2c(c1)OCO2)c1ccccc1	15	11*	5	3	-7	29
O=C(COC(=O)CNS(=O)(=O)c1ccc(Br)cc1Cl)NC1CCCC1	30	18*	12	-1	-5	5
CCC[C@H]1CN(Cc2cccnc2)C(=O)[C@@H]1CC(=O)Nc1ccc(Br)cc1	x	x	x	x	-7	x
CN(C)c1ccc(S(=O)(=O)NCC(=O)OCC(=O)Nc2cc(Cl)cc(Cl)c2)cc1[N+](=O)[O-]	13	18*	-24	-2	33	3
COc1ccc(Cl)cc1NC(=O)C/C(C)=N/NC(=O)CCc1ccccc1	19	1	-14	0	-2	16

Screening results from PubChem.
